Results on 26 compounds are retold here after PubChem BioAssay (NCATS).

Assay [1] in a line: BET inhibitor-based combinations targeting novel dependencies in MECOM-rearranged (r) AML: SET-2 cell line (AID 2202231). Further: nearly all actives have a fitted effect of over 35% in size.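 On viability: plate controls were DMSO treated cells for no effect and wells without cells for full effect.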 Conditions: SET-2 AML cells viability, CellTiter-Glo luminescence, 48 h; viability: active compounds read low, concentration not given here. Put shortly:
(§1)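 Each compound was tested at eleven concentrations on cells seeded at 500/well. After two days' incubation, ATP-based luminescence reported viability; responses relative to DMSO and blank wells yielded AUC and cell-line-centred Z-AUC.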
For orientation: In ATP-based viability assays light output follows the ATP content of the culture.

Assay [2] can be described thus: BET inhibitor-based combinations targeting novel dependencies in MECOM-rearranged (r) AML: MV-4-11 cell line (AID 2202233). Further: nearly all actives have a fitted effect of over 45% in size. Put shortly: (§2)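 First, 500 cells per well were seeded; next, drugs were pinned as 11-point doses; then plates sat 48 hr in the incubator; finally CellTiter-Glo was added and luminescence read, with AUC and Z-AUC computed.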
The nature of assay [3]: BET inhibitor-based combinations targeting novel dependencies in MECOM-rearranged (r) AML: HNT-34 cell line (AID 2202234). Further: nearly all actives have a fitted effect of over 35% in size. The method, boiled down:
as §2

The nature of assay [4]: BET inhibitor-based combinations targeting novel dependencies in MECOM-rearranged (r) AML: UCSD-AML1 cell line (AID 2202235). Further: nearly all actives have a fitted effect of over 40% in size. The method, boiled down:
as §2

Assay [5] can be described thus: BET inhibitor-based combinations targeting novel dependencies in MECOM-rearranged (r) AML: AML-191 cell line (AID 2202236; further: nearly all actives have a fitted effect of over 35% in size). Put shortly:
as §1

A short description of assay [6]: BET inhibitor-based combinations targeting novel dependencies in MECOM-rearranged (r) AML: AML-194 cell line (AID 2202237; further: nearly all actives have a fitted effect of over 40% in size). The method, boiled down: as §1
A short description of assay [7]: BET inhibitor-based combinations targeting novel dependencies in MECOM-rearranged (r) AML: OCI-AML3 cell line (AID 2202232). Further: nearly all actives have a fitted effect of over 35% in size. Conditions: Potency: OCI-AML3 viability. The method, boiled down:
as §1

Inconclusive results are not listed. A number with no mark means an inactive call. Activity calls are given as the source filed them. The call rests on the fitted dose curve; in most records, active means well fitted curve in the direction sought with a large enough effect; inconclusive means small, poorly fitted or top-dose-only effect, or another doubt; inactive means no such curve, though single readings can be large; an effect the other way counts as inactive or inconclusive.
Potency means the concentration at half of the fitted maximal effect.

`COc1nc(OCc2cccc(-c3ccccc3)c2C)ccc1CNCCNC(C)=O`: the Potency in assay [1] is 26.3 µM (active); in assay [2], 16.6 µM (active); in assay [3], 26.3 µM (active); in assay [4], 20.9 µM (active); in assay [5], 18.6 µM (active); in assay [6], 26.3 µM (active).
Regarding `COc1cc(/C=C/C(=O)CC(=O)/C=C/c2ccc(O)c(OC)c2)ccc1O`, the Potency in assay [1] is 20.9 µM (active); in assay [2] it was 3.32 µM (active); in assay [3], 14.8 µM (active); in assay [4], 13.2 µM (active); in assay [5], 16.6 µM (active); in assay [6], 18.6 µM (active).
In the case of `Nc1ncnc2nc(-c3ccc(N4CCOCC4)nc3)cc(-c3cccc(Br)c3)c12`, in assay [1], the viability (in general, a read-out of living cells in per cent, often relative to untreated cells) was 91.6%. In assay [2], the Potency is 8.33 µM (active).
`C[C@@H]1N=C(N)NC(N(C)C)=N1`: the viability in assay [1] is 102%. The Potency result in assay [2], in assay [3], in assay [4], in assay [5] and in assay [6] was “inactive” in each case.
For `O=c1cc(N2CCOCC2)oc2c(-c3ccc4c(c3)OCCO4)csc12`, the Potency in assay [1] was 3.32 µM (active); in assay [2] it was 2.09 µM (active); in assay [3] it was 5.25 µM (active); in assay [4], 3.32 µM (active); in assay [5], 5.25 µM (active); in assay [6] it was 2.95 µM (active).
Turning to `CN1N=C(N)c2cn([C@@H]3O[C@H](COP(=O)(O)O)[C@@H](O)[C@@H]3O)c3ncnc1c23`, the Potency in assay [1] was 2.63 µM (active); in assay [2], 0.525 µM (active); in assay [3], 0.468 µM (active); in assay [4], 1.18 µM (active); in assay [5], 2.35 µM (active); in assay [6] it was 1.66 µM (active).
`Cc1ccc(NC(=O)[C@H]2CCCN(C(=O)c3c(C)cccc3F)[C@H]2c2ccc(NC3CCCC3)cc2)cc1C(F)(F)F`: in assay [1], the viability is 94.7%. Further, the Potency entry in assay [2], in assay [4], in assay [5] and in assay [6] was “inactive” throughout. For the same compound, in assay [3], the Potency was 9.34 µM (active).
Regarding `O=S(=O)(NCCNC/C=C/c1ccc(Br)cc1)c1cccc2cnccc12`, the Potency in assay [1] and in assay [2] was 14.8 µM (active) each time.
Regarding `Cn1cc(-c2nc(N[C@@H]3CCCC[C@@H]3N)c(F)c3c2C(=O)NC3)cn1`, the viability in assay [1] is 112%. For the same compound, the Potency in assay [2] was 0.148 µM (active).
Consider `C[C@@H](Nc1cc(F)cc(F)c1)c1cc(C(=O)N(C)C)cc2c(=O)cc(N3CCOCC3)oc12`, for which the viability in assay [1] was 109%. The results for the Potency in assay [7] and in assay [5] were 5.9 µM (active) and 23.5 µM (active), respectively.
In the case of `COc1cc2c(NC3CCN(C4CCCCC4)CC3)nc(N3CCCN(C(C)C)CC3)nc2cc1OCCCN1CCCCC1`, the viability in assay [1] was 109%. The Potency in assay [2] is 7.42 µM (active).
In the case of `O=C(Cc1ccccc1)Nc1nnc(CCSCCc2nnc(NC(=O)Cc3ccccc3)s2)s1`, the values for the Potency in assay [1] and in assay [7] were 9.34 µM (active) and 0.468 µM (active), respectively. Besides, the Potency result in assay [6] is “inactive”.
In the case of `Cn1c(-c2ccccc2C(F)(F)F)nnc1C12CCC(c3noc(C4CC(F)(F)C4)n3)(CC1)CC2`, in assay [1], the viability is 105%. For the same compound, the Potency in assay [2] was 16.6 µM (active). In addition, the Potency entry in assay [3], in assay [4] and in assay [5] was “inactive” throughout.
`O=c1oc2cc(O)ccc2s1`: the viability in assay [1] is 106%. The Potency entry in assay [2], in assay [3], in assay [4], in assay [5] and in assay [6] was “inactive” throughout.
Take `CC1(N)CCN(c2cccnc2NC(=O)c2nc(-c3ncccc3C(F)(F)F)cnc2N)CC1`: the viability in assay [1] was 101%. Moreover, the results for the Potency in assay [2] and in assay [3] were 7.42 µM (active) and 18.6 µM (active), respectively.
For `CC(C)(C)c1[nH]cnc1/C=c1\[nH]c(=O)/c(=C/c2ccccc2)[nH]c1=O`, the Potency in assay [1] is 0.0833 µM (active); in assay [7], 0.0742 µM (active); in assay [6], 0.0742 µM (active).
In the case of `CN(C)Cc1cccc(N=C(c2ccccc2)c2c(O)[nH]c3cc(C(=O)N(C)C)ccc23)c1`, the Potency in assay [1] was 20.9 µM (active); in assay [2], 6.61 µM (active); in assay [3], 14.8 µM (active).
As for `CSC[C@H]1CN(Cc2c[nH]c3c(N)ncnc23)C[C@@H]1O`, the viability in assay [1] is 110%. Also, the Potency entry in assay [2], in assay [3], in assay [4], in assay [5] and in assay [6] was “inactive” in each case.
On to `CONC(=O)c1ccccc1Nc1cc(Nc2cc(C)nn2C(C)C)ncc1Cl`, for which the viability in assay [1] was 86.2%. Moreover, the Potency in assay [2] is 14.8 µM (active).
As for `C=C1/C(=C\C=C2/CCC[C@]3(C)[C@@H]([C@H](C)CCCC(C)(C)O)CC[C@@H]23)C[C@@H](O)C[C@@H]1O`, in assay [1], the viability was 99.5%. Besides, the Potency in assay [7] was 20.9 µM (active); in assay [6] it was 23.5 µM (active).
`CNCCN(C)Cc1cn[nH]c1-c1ccc(OC2CC(OCCC3CCOCC3)C2)cc1` (stereo unspecified): the viability in assay [1] is 95.3%. Moreover, the Potency in assay [2] was 20.9 µM (active); in assay [3] it was 18.6 µM (active).
`O=C(CCCCCCC(=O)N/N=C/c1ccc(N(c2ccccc2)c2ccccc2)cc1)NO`: the Potency was 7.42 µM (active) in assay [1], 13.2 µM (active) in assay [7], 6.61 µM (active) in assay [5] and 7.42 µM (active) in assay [6].
As to `COc1ccc(N2C(=O)N(c3c(C)cccc3Cl)Cc3cnc(Nc4ccc(C5CCN(C)CC5)cc4OC)nc32)nc1`, the Potency in assay [1] was 16.6 µM (active); in assay [2] it was 2.95 µM (active); in assay [3] it was 1.66 µM (active); in assay [4] it was 13.2 µM (active); in assay [5], 16.6 µM (active); in assay [6], 18.6 µM (active).
In the case of `CC[C@H](C)C(=O)O[C@H]1C[C@H](O)C=C2C=C[C@H](C)[C@H](CC[C@@H](O)C[C@@H](O)CC(=O)O)[C@H]21`, in assay [1], the viability is 113%. The Potency result in assay [2], in assay [3], in assay [4], in assay [5] and in assay [6] was “inactive” in each case.
Turning to `COC(=O)[C@H](CCCN=C(N)N)NS(=O)(=O)c1ccc(C)cc1`, the viability in assay [1] is 112%. For the same compound, the Potency result in assay [2], in assay [3], in assay [4], in assay [5] and in assay [6] was “inactive” each time.
As to `CCN(C)S(=O)(=O)Nc1ccc(F)c(C(=O)c2c[nH]c3ncc(-c4cnc(C5CC5)nc4)cc23)c1F`, the Potency in assay [1] is 18.6 µM (active); in assay [2], 23.5 µM (active); in assay [3], 4.17 µM (active); in assay [4], 20.9 µM (active); in assay [5], 16.6 µM (active).
